Among all 290,000 compounds or so, about 3,000 (1%) were called active. Many of the other results were omitted from the sample, so actives are more common in it than they were. Values without a mark were called inactive. No stated cut-off is given here; in the data, active means inhibition mostly above about 36% (no sharp cut-off); inactive means mostly below about 34%.

The assay can be described thus: inhibition of NOD1-driven NF-kB reporter – cell-based, luminescence, uHTS, primary screen (AID 1578).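 Further: HEK-293T reporter cells stimulated with the NOD1 agonist gamma-tri-DAP.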 The following applies: NOD1-driven NF-kB luciferase reporter cells, at 4 µM, active compounds read high.
With `Oc1c(Br)cc(/C=N/n2c(-c3ccccc3)n[nH]c2=S)c(O)c1Br`, the inhibition (usually the drop in the measured response relative to a control, in per cent) is 28.5%. For `COc1ccc(OC)c(NC(=O)c2nnn(Cc3ccccc3C)c2N)c1` the value was -33.8%; for `CCCn1c(SCC(=O)c2ccc3c(c2)OCCO3)nc2c1c(=O)n(C)c(=O)n2C`, -19.8%. For `N#C/C(=C\c1ccc([N+](=O)[O-])cc1)c1ccccn1` the value was -27.2%; for `N#CC(c1nc2ccccc2nc1N1CCCC1)S(=O)(=O)c1ccccc1` (stereo unspecified), 10.2%; for `CCN1CCN(C(=O)c2ccc3c(c2)N(Cc2ccc(C)cc2)CCS3)CC1`, -18.4%.

As for `CCOC(=O)CNC(=O)Cc1ccc(Cl)cc1`, the inhibition is -9.2%. Regarding `CCN1CCN(C(c2cccs2)C(C)NC(=O)c2ccco2)CC1` (stereo unspecified), the inhibition is 5.5%. For `Cc1ccc(-n2c(SCC(=O)Nc3ccc(C(=O)O)cc3)nnc2-c2ccncc2)cc1` the value was -9.4%. On to `CC(=O)c1nnn(-c2c(F)cccc2F)c1C`, for which the inhibition was -11.8%. As for `O=C(CSc1nnnn1-c1ccccc1)Nc1ncc(Cc2cccc(Cl)c2Cl)s1`, the inhibition was -16.9%. For `COc1ccc(C(=O)Oc2cccc(Nc3ncnc4ccccc34)c2)cc1OC` the value was 29.6%. The same measure for `CCOc1ccc(Nc2ccnc3cc(Cl)ccc23)cc1`: 5.9%. For `Cc1[nH]nc(Nc2ccccc2)c1[N+](=O)[O-]` the value was 75.5% (active); for `CC(C)Cc1nnc(NC(=O)CCC(=O)NC2CCCc3ccccc32)s1` (stereo unspecified), -25.2%; for `COc1cc2c(cc1OC)CN(C(=O)COc1ccc(C#N)cc1)CC2`, 10%.

On to `O=C1N/C(=N/c2ccccn2)SC1Cc1ccccc1` (stereo unspecified), for which the inhibition is -21%. For `CCN1C(=O)N(S(=O)(=O)C(F)(F)F)[C@@H](c2ccccc2)C(C(=O)OC)=C1C` the value was 0.6%; for `Cc1ccc(CSC2=NCCN2S(=O)(=O)c2ccc(F)cc2)cc1`, 48.3% (active); for `CCOC(=O)c1ccc(Oc2cn[nH]c2-c2ccc(O)cc2O)cc1`, 5.5%. Regarding `N#C/C(=C\c1cn(-c2ccccc2)nc1-c1cccnc1)c1nnc2n1CCCCC2`, the inhibition was -13%.

Regarding `Cc1c(C(=O)Nc2ccc3c(c2)OCO3)sc2nc(-c3ccccc3)cn12`, the inhibition is -35.7%. For `Cc1nc2c(ccc3nc(NC(=O)Cc4ccccc4)sc32)s1` the value was -51.4%; for `N#Cc1cc(Cl)c(NCC2CCCO2)cc1C#N` (stereo unspecified), 83.4% (active). For `Cc1[nH]c(=S)c(C#N)c(-c2ccco2)c1C(=O)N(C)C` the value was -29.8%; for `CC(C)(C)c1ccc(C(=O)n2cnc3ccccc32)cc1`, -13.4%. The same measure for `Cc1ccc(C(=O)c2oc3nc(C)cc(C)c3c2N)cc1`: -6.8%. Take `C(=N\n1c2ccccc2c2ccccc21)/c1ccccc1`: the inhibition is 6.6%. The same measure for `Clc1ccc(-c2nc3n(n2)Cc2ccccc2-3)cc1`: -7.2%. For `CCN(CC)CCNCC1C(=O)O[C@@H]2C[C@@]3(C)CCC[C@H](C)C3=C[C@H]12` (stereo partly specified) the value was -10.7%; for `O=S(=O)(c1cccs1)N1CCN(Cc2nc3ccccc3s2)CC1`, -23.6%; for `CC1CCN(c2ncnc3c2cnn3-c2ccccc2)CC1`, -77.4%. `COc1nc(NC(C)(C)C)nc(Oc2ccc(=O)n(-c3ccccc3)n2)n1`: the inhibition is -3.3%. For `COC(=O)C(C(=O)OC)C(CC(=O)c1ccc(C)cc1)c1cc(OC)c(OC)c(OC)c1` (stereo unspecified), the inhibition was -3.3%. For `c1ccc(-c2cnc(-c3cccnc3)o2)cc1` the value was -16.8%; for `Cc1nc2ncnn2c(N2CCN(C(=O)c3cccc(F)c3)CC2)c1Cc1ccccc1`, -1.9%.

Take `CCCCCCCCCC[n+]1cccc2c3ccccc3ccc21`: the inhibition was 64.2% (active). The same measure for `O=C1c2ccccc2C(=O)C12OC2c1ccc(Cl)cc1` (stereo unspecified): 81.6% (active); for `Cc1cc(C(=O)COC(=O)c2ccc(Br)o2)c(C)n1Cc1ccco1`: -24.2%; for `O=C(O)c1ccc(-n2cc(-c3cc4ccccc4oc3=O)[nH]c2=S)cc1`: -7.2%. The same measure for `O=C(CCCCl)Nc1c2c(nn1-c1ccccc1)CSC2`: -34.6%; for `Cc1nccn1CC(=O)N/N=C/c1cc(Br)cs1`: -0.6%. Turning to `CCOc1ccc(S(=O)(=O)Nc2cc(F)ccc2F)c2cccnc12`, the inhibition is -15.4%. For `CCN(CC)S(=O)(=O)c1ccc(S(=O)(=O)Nc2ccc(C(=O)N3CCCC3)cc2)cc1` the value was -2.4%; for `O=C(NCc1cn2ccccc2n1)c1ccc(Br)o1`, -10.7%; for `Cc1cc(Cl)ccc1OCC(=O)Nc1ccncc1`, 23.8%.

For the compound `CCOc1cc2nc(-c3ccc(OC)c(OC)c3)nc(N3CCOCC3)c2cc1OC`, the inhibition was -23.5%. For `Cc1ccc(S(=O)(=O)N2CCN(C(=O)CSC3CCCC3)CC2)c(C)c1` the value was -8.8%; for `OCC1(CCOc2ccccc2)CCN(CC2=Cc3cc(Cl)ccc3OC2)CC1`, -37.6%; for `CCCC(=O)NC(=S)Nc1cccc(Cl)c1N1CCCC1`, -26.8%. The same measure for `COc1ccc(S(=O)(=O)Nc2cccc(S(=O)(=O)N3CCCCCC3)c2)cc1`: -27%. For `O=S(=O)(Nc1nc(-c2ccccc2)cs1)c1cc(Cl)ccc1Cl` the value was 40.9%. For `CCc1nc(CN2CCN(c3ccc(C(F)(F)F)cn3)CC2)c(C)[nH]1`, the inhibition is -4.8%. The same measure for `COc1ccc(O)c(/C=C2/SC(=S)N(Cc3ccccc3)C2=O)c1`: -3.5%; for `COc1ccc(C2C(C#N)=C(N)OC3=C2C(=O)CCC3)cc1Cn1nc(C)c([N+](=O)[O-])c1C` (stereo unspecified): -8.7%; for `Cc1ccc(C)c(C(=O)CN2C(=O)c3ccccc3S2(=O)=O)c1`: 9.1%.

Regarding `O=C(Nc1cccc(-c2nnc(-c3ccccc3)o2)c1)C1CCCCC1`, the inhibition is 30.6% (active). `Cc1ccc(/C=N/N2CCN(C3c4ccccc4-c4ccccc43)CC2)s1`: the inhibition was 0.2%. The same measure for `COc1cc(CNc2cccc3[nH]c(C(F)(F)F)nc23)cc(OC)c1`: 33% (active).

Turning to `Nc1ccc(N=Nc2ccccc2)c2cccnc12`, the inhibition was -3.3%. Take `Cc1ccc(F)cc1CNC(=O)c1cc(COc2ccc3ncccc3c2)on1`: the inhibition was 59.8% (active). The same measure for `CCC(O)C1CCN(C(=O)c2cc(COc3ccc4ncccc4c3)on2)CC1` (stereo unspecified): 52.9%. For `CC(C)c1ccc2c(c1)c(SC(C)(C)C)c(CC(C)(C)C(=O)O)n2Cc1ccc(Cl)cc1` the value was 37.3% (active); for `O=c1nc(SCc2ccc(Cl)cc2)nc(-c2ccccc2)[nH]1`, -3.2%; for `COc1cc(OC)c2cc(C(=O)N[C@H](C(=O)N3CCC[C@H]3C(=O)O)C(C)C)n(C)c2c1`, -17.5%.

In the case of `CCOC(=O)c1c(NC(=O)N/N=C/c2ccc(O)c(OC)c2)sc(C(C)=O)c1C`, the inhibition was 53.1% (active). The same measure for `Cc1n[nH]c(C)c1CCNCc1ccc(OCC(O)CN2CCCCC2)cc1` (stereo unspecified): -21.7%. For `COc1ccc(NC(=O)CN2CCN(c3c(C)cccc3C)CC2)cc1` the value was -8.8%; for `COC(=O)c1cc2sc(Cl)cc2n1CC(=O)Nc1cccc(SC)c1`, 1.3%.

`COc1ccc(C2CC(c3ccc4ccccc4c3OC(C)=O)=NN2C(C)=O)cc1` (stereo unspecified): the inhibition is -2.5%. Regarding `COc1cc(C2NC(=O)NC(C)=C2C(C)=O)cc(OC)c1OC` (stereo unspecified), the inhibition is 54.9% (active). Turning to `Cc1ccc[n+](CC(=O)/C=C2\N(C)c3ccccc3C2(C)C)c1`, the inhibition is 27.4%. For `CCN(CC)S(=O)(=O)c1cc([N+](=O)[O-])ccc1NNC(=O)Nc1ccc(F)cc1` the value was 2%; for `O=C(N/N=C/c1cccnc1)c1ccc(CN2c3cccc4cccc(c34)S2(=O)=O)cc1`, -27.8%; for `Cc1ccc(Nc2c(-c3ccc(C)o3)nc3cnccn23)cc1`, -9.7%. For `CCOC(=O)/C(=N\Nc1ccccc1)P(=O)(c1ccccc1)c1ccccc1` the value was 43.4% (active); for `COCCCNC(=O)c1ccc2c(c1)OCO2`, -16.8%; for `COCCNC(=O)C(c1ccc(C)o1)N(C(=O)C(=O)NC1CCCCC1)c1ccc(F)cc1` (stereo unspecified), -37.3%. The same measure for `Cc1ccc(S(=O)(=O)N2CCCC2)cc1C(=O)NCc1ccccn1`: -26.2%.

Regarding `Cc1cc(C)n2nc(N)c(N=Nc3ccc4c(c3)OCO4)c2n1`, the inhibition is 22.6%. For `CC(Sc1nnc(CC(=O)Nc2ccccc2F)n1C)C(=O)Nc1nccs1` (stereo unspecified) the value was -32.4%.

For the compound `CCOc1ccc(/C=C/c2c([N+](=O)[O-])c(=O)n(C)c(=O)n2C)cc1`, the inhibition is -27.7%. For `CC(=O)Nc1ccc(N=Cc2c(O)ccc3ccccc23)cc1` the value was -20%. For `Cc1cc(C)cc(C(=O)N2CCN=C2SCc2ccc([N+](=O)[O-])cc2)c1` the value was 41%; for `CCCCCn1c2c(c(=N)c3ccccc31)CCC2`, -13.6%. On to `CCOC(=O)/C(=C\c1ccc(Cl)cc1)c1nc2sc(C)c(C)c2c(=O)[nH]1`, for which the inhibition was 58.5%. For `CCc1ccc(/C=C/c2c([N+](=O)[O-])c(=O)n(C)c(=O)n2C)cc1`, the inhibition was 22.5%. The same measure for `Cc1sc2ncnc(NCc3ccco3)c2c1C`: -21.2%; for `Clc1ccccc1OCCn1cnc2ccccc21`: -21.1%; for `CN(C)C(=O)c1cc(C(=O)c2ccc(C(F)(F)F)cc2F)c[nH]1`: 21.8%. For `Cc1cc(=O)oc2cc(OCC(=O)NC(Cc3c[nH]c4ccc(O)cc34)C(=O)O)c(Cl)cc12` (stereo unspecified) the value was -16.2%. The same measure for `CCC(=O)Nc1cc(ON=C(C)C)cc([N+](=O)[O-])c1`: -24.6%; for `O=S1(=O)CCOCCCN1Cc1cccc(F)c1`: -39.7%.

Take `COc1ccc(C2NCCc3cc(OC)c(OC)cc32)cc1OC` (stereo unspecified): the inhibition was -2.7%. For `O=C(/C=C/NCc1cccnc1)C(F)(F)C(F)(F)F` the value was -53%; for `Cc1ccc(C)c(N2CCN(C(=O)c3ccc4nc(-c5ccco5)c(-c5ccco5)nc4c3)CC2)c1`, -1.9%.

(Values after PubChem BioAssay AID1578 (Sanford-Burnham Center for Chemical Genomics, 2009).)
